# In the library only some 11% were active in any assay of this set; here they are far more common.
# HP1b binding inh = inhibitors of HP1-beta chromodomain binding to methylated histone tails; P83916; AlphaScreen HP1-beta / biotin-H3K9me3 peptide binding; Potency, µM (series often up to 114 µM), inactives show top-dose activity change, negative = inhibition, actives largely listed as inhibitors; hit rate 0.56% among 390,000; further: nearly all actives have a fitted effect of over 70% in size
# Target sequence (P83916 whole entry, looked up): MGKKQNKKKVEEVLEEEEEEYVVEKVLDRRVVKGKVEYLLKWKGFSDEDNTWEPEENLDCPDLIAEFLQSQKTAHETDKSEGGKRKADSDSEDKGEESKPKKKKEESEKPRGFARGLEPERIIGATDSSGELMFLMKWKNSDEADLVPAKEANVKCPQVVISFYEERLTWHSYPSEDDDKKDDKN
#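 HP1-beta protein (50 nM final) preincubated 30 min at room temperature with biotinylated H3(1-18)K9me3 peptide (50 nM) in PBS pH 7.4, 0.01% Tween-20, then compound added for 30 min. AlphaScreen streptavidin donor/nickel chelate acceptor beads (10 ug/mL final), 30 min dark, luminescence read.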
# G9a inh = blocks human histone lysine methyltransferase G9a | hit rate 8.8% among 350,000 | AID 504332 | Potency, µM (top dose mostly 102 µM), for the others: top-dose activity, negative = inhibition, usual class: inhibitors | G9a H3K9 monomethylation, AlphaScreen, 2 h | Q96KQ7; further: on the % scale 0 is the no-effect control and ±100 the full control effect; nearly all actives have a fitted effect of over 75% in size
# Target sequence (Q96KQ7 913-1193 limits assumed): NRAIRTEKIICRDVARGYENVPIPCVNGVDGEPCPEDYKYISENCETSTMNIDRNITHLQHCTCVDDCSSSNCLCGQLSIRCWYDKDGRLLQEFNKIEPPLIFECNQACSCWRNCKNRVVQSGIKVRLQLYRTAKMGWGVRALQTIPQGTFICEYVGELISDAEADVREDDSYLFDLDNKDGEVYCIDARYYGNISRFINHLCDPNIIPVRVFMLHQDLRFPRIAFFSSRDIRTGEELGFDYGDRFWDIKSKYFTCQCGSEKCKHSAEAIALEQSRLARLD
#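 Step 1: enzyme (final 20 nM) with compound, 15 min RT. Step 2: substrate peptide 500 nM and SAM 20 uM, 2 h RT. Step 3: anti-H3K9me1 antibody and AlphaScreen beads, 10 min, then plate read.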
# L3MBTL1 inh = inhibitors of human L3MBTL1; AlphaScreen L3MBTL1–H3K9me1 peptide binding; AID 485360; Potency, µM (doses to about 57.1 µM), without a hit: top-dose activity, negative = inhibition, hits mostly inhibitors; hit rate 0.66% among 230,000; Q9Y468; further: on the % scale 0 is the no-effect control and ±100 the full control effect; nearly all actives have a fitted effect of over 60% in size
#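 L3MBTL1 (50 nM) pre-complexed 30 min with biotinylated H3(1-15)K9me1 peptide (75 nM), then compounds added for 30 min at room temperature; AlphaScreen streptavidin donor/nickel chelate acceptor beads (10 ug/mL final) read after 30 min dark incubation.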
# JMJD2A Tudor = inhibitors of human JMJD2A Tudor domain; O75164; AlphaScreen JMJD2A-Tudor / H3K4me3 peptide binding; Potency, µM (series often up to 114 µM), for inactives: at the top dose activity change, negative = inhibition, most hits filed as inhibitors; hit rate 4.4% among 390,000; further: on the % scale 0 is the no-effect control and ±100 the full control effect; nearly all actives have a fitted effect of over 50% in size
# BAZ2B inh = inhibitors of human BAZ2B bromodomain. AlphaScreen BAZ2B-H3K14Ac peptide displacement. hit rate 4.4% among 360,000. Potency, µM (series often up to 114 µM), for the others: at the highest dose activity change, negative = inhibition, most hits filed as inhibitors. Q9UIF8; further: on the % scale 0 is the no-effect control and ±100 the full control effect; nearly all actives have a fitted effect of over 60% in size
#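 Complex of BAZ2B and biotin-H3K14Ac (50 nM apiece) forms over 30 min at RT, then faces library compounds up to 110 uM for another 30 min; AlphaScreen beads added, 20 min dark incubation, luminescence read.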
# * hit, by the source's call; ? = inconclusive; . = no result given; [ ] = remark or other dose. The call rests on the fitted dose curve; in most records, active means well fitted inhibition curve with a large enough effect; inconclusive means small, poorly fitted or top-dose-only effect; inactive means no such curve, though single readings can be large or run the other way. Potency means the concentration at half of the fitted maximal effect.
SMILES,HP1b binding inh,G9a inh,L3MBTL1 inh,JMJD2A Tudor,BAZ2B inh
COc1cc(/C=C/C(=O)OCC(=O)Nc2ccc(C)c(S(=O)(=O)N3CCCCC3)c2)ccc1O,-15%,?,-8%,35µM*,?
O=C(CC1C(=O)NCCN1Cc1cccc(C(F)(F)F)c1)NC1CCCCCC1 (stereo not drawn),20%,40µM*,.,-30%,-21%
CCOC(=O)C(=O)Nc1ccc2c(c1)OCO2,35%,1%[59 µM],.,-16%,-25%
Cc1ccc(C(=O)CSC2=C(C#N)C(c3ccco3)CC(=O)N2)c(C)c1 (stereo not drawn),-40%,?,?,50µM*,.
COc1ccc2cc(C(=O)N(C)CC(=O)Nc3ccccc3Br)ccc2c1,37%,8.9µM*,2%,-11%,3%
Cc1ccc(N(CC(=O)NCc2ccco2)C(=O)CCC(=O)Nc2ccccn2)c(C)c1,11%,22µM*,.,-14%,-14%
Cc1ccc(S(=O)(=O)Nc2c(O)c3ccccc3oc2=O)cc1C,-1%,50µM*,.,-1%,5%
Cc1ccc(-c2noc(CCC(=O)Nc3ccc(F)cc3Cl)n2)cc1,7%,-10%[59 µM],.,-3%,-29%
COc1ccccc1/C=C/C=N/n1c(-c2ccc(F)cc2)n[nH]c1=S,-1%,4µM*,-15%,-23%,-16%
O=C(O)CSc1c2c(nc3cc(C(=O)Nc4ccc(F)c(Cl)c4)ccc13)CCC2,-1%,-33%[59 µM],.,?,79µM*
CC(C)Sc1nc2sccc2c(=O)n1-c1ccccc1,25%,40µM*,.,-3%,-13%
CCCCOc1cccc(C2C(C(=O)c3ccc(C)o3)=C(O)C(=O)N2c2nnc(C)s2)c1 (stereo not drawn),4%,.,.,?,-24%
Nc1ccc(N2CCN(c3cccc(Cl)c3)CC2)cc1,?,4µM*,-26%,45µM*,35µM*
CCOc1ccc(C(C)=O)cc1N1C(=O)C2C3C=CC(C3=C(C)C)C2C1=O (stereo not drawn),55%,?,1%,-15%,-30%
COC(=O)/C=C1/C(=O)N/C(=N\c2nc(C)cc(C)n2)N1c1ccc(OC)cc1,29%,?,4%,25µM*,?
CCOc1cc(/C=N/NC(=O)CN2CCCCC2)ccc1OCc1cccc(Cl)c1,4%,-5%[59 µM],-18%,-20%,-37%
COc1cc(/C=C/C=C2/CC/C(=C/C=C/c3ccc(O)c(OC)c3)C2=O)ccc1O,?,.,.,56µM*,.
CCC(C)n1c(NC(=O)c2ccccc2)c(C#N)c2nc3ccccc3nc21 (stereo not drawn),91%,60%,6.3µM*,11%,13%
COc1ccc(C(=O)NC(=S)Nc2ccc(S(=O)(=O)Nc3cc(OC)ncn3)cc2)cc1,-2%,?,.,-16%,?
CC(C)OC(=O)c1c(NC(=O)c2cccc(C(F)(F)F)c2)sc2c1CCCC2,44%,?,.,9%,8%
CC1(C)CC2CC(C)(CN2CC(=O)C(C#N)c2ccccc2)C1 (stereo not drawn),34%,?,3%,-26%,-11%
Cc1cc(-c2nnc(-c3ccccc3)c(-c3ccccc3)n2)c(C)o1,-20%,16µM*,-11%,?,?
CCCCOC(=O)c1ccc(NC(=O)/C(C#N)=C/c2ccc(-c3ccccc3)o2)cc1,22%,-31%[59 µM],.,-19%,-30%
O=CN1CCN(C(=S)NC(=O)c2ccc(Cl)cc2)CC1,53%,45µM*,.,1%,-15%
O=C(O)CCC(=O)Nc1ccccc1C(=O)NCc1ccco1,41%,?,-1%,-17%,-1%
SMILES,HP1b binding inh,G9a inh,L3MBTL1 inh,JMJD2A Tudor,BAZ2B inh
Cc1ccc(C)c(/C(O)=C2\C(=O)C(=O)N(Cc3cccnc3)C2c2cccnc2)c1 (stereo not drawn),17%,?,-2%,-22%,79µM*
COc1ccc2c(c1)c1nnc(SC)nc1n2Cc1ccccc1,18%,.,.,-19%,.
CCn1c(-c2csc3c2CCCC3)n[nH]c1=S,-22%,7.9µM*,-7%,10µM*,-7%
Cc1ccc(NC(=S)N2CCN(S(C)(=O)=O)CC2)cc1Cl,52%,49%,.,-5%,-11%
COc1cccc(NC(=O)C2C3C=CC(O3)C2C(=O)O)c1 (stereo not drawn),41%,.,-3%,-5%,-37%
Cc1nn(C)cc1-c1n[nH]c(=S)n1-c1ccc(F)cc1,16%,10µM*,4%,5.6µM*,-20%
COc1cc(/C=C2\SC(=S)N(Nc3ccccc3)C2=O)cc(OC)c1OC,?,?,?,?,22µM*
CCOc1ccccc1N1CCN(CC(O)COC2CCCc3ccccc32)CC1 (stereo not drawn),3%,9%,.,-29%,-14%
CN=CC1=C(O)c2ccccc2C1=O,18%,1%[59 µM],-3%,-4%,1%
CCC(=O)Nc1ccc2c(c1)C(=O)c1ccccc1C2=O,6%,?,6%,-30%,-2%
CCCOC(=O)CCCN1C(=O)/C(=C2\SC(=S)N(CCCC(=O)OCCC)C2=O)SC1=S,?,1.1µM*,-4%,?,3.2µM*
CCCCN(CC)CCCNC(=S)Nc1ccc2nc(N3CCN(CC)CC3)cc(C)c2c1,-11%,50µM*,.,-26%,-20%
CC(/C=C/c1ccco1)=N\NC(=O)c1cccnc1,10%,50µM*,.,-24%,-7%
O=C(NCc1cccs1)C1CCN(S(=O)(=O)c2cccs2)CC1,23%,16%[59 µM],-4%,1%,-3%
N#Cc1c(NC(=O)CCC(=O)O)sc2c1CCCC2,19%,-3%[12.7 µM],6%,-8%,10%
Cc1cc(C)nc(SCC(=O)c2ccc(O)c(O)c2)n1,20%,1.8µM*,.,13µM*,?
COc1ccc(NC(=O)CSc2nc3ncccc3[nH]2)cc1OC,43%,5%[59 µM],.,-3%,3%
CCOC(=O)Cn1nc(-c2ccccc2)c(-c2ccccc2)nc1=O,14%,12%[0.501 µM],.,-12%,-6%
CCc1nnc(NS(=O)(=O)c2ccc(NCc3cc(Br)ccc3O)cc2)s1,13%,.,.,-21%,-23%
CC(C)N1CCN(C(=O)c2ccc([N+](=O)[O-])cc2)CC1,?,.,.,79µM*,.
COC(=O)c1ccc2c(=O)[nH]c(CSc3nc(C)cs3)nc2c1,11%,40µM*,-6%,-8%,-16%

# Source: PubChem
